Measurements as given in PubChem BioAssay (NCI).
The panel holds about 79,000 compounds, 15% with a hit somewhere; the sample as a whole holds those more often. Rule as the data show it: active = growth inhibition above about 70%; inactive = the rest.

Tests used:
[1] = NCI Yeast Anticancer Drug Screen. Data for the rad50 strain (AID 155);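 also: 0% = growth of vehicle-only cultures of the same strain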; settings: S. cerevisiae rad50 strain growth inhibition; at 50.0 µM; hits give high values
Summary of the method: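 Yeast carrying a defined DNA repair defect were exposed to test compounds, and growth was compared with vehicle-treated controls to give percent inhibition.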

[2] = NCI Yeast Anticancer Drug Screen. Data for the mec2-1 strain (AID 157); settings: S. cerevisiae mec2-1 strain, at 50.0 µM, hits give high values
Summary of the method: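 Test agents were screened against the mec2-1 yeast strain, with defined DNA repair or cell cycle alteration. Growth was scored as inhibition against vehicle-only controls.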

[3] = NCI Yeast Anticancer Drug Screen. Data for the sgs1 mgt1 strain (AID 161);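 also: 0% = growth of cultures given vehicle only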; settings: S. cerevisiae sgs1 mgt1 strain, at 50.0 µM, hits give high values
Summary of the method: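 Mutant yeast exposed to compound; growth scored against vehicle-only wells.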

[4] = NCI Yeast Anticancer Drug Screen. Data for the cln2 rad14 strain (AID 165);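 also: 0% = growth equal to vehicle treated cultures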; settings: S. cerevisiae cln2 rad14 strain, at 50.0 µM, hits give high values
Summary of the method: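 Growth of compound-exposed yeast (cln2 rad14 genotype) measured and expressed as inhibition relative to vehicle.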

[5] = NCI Yeast Anticancer Drug Screen. Data for the bub3 strain (AID 167); settings: S. cerevisiae bub3 mutant strain, at 50.0 µM, hits give high values
Summary of the method: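 Compounds were applied to a genetically altered yeast strain carrying a cell-cycle control defect. Growth inhibition was scored against vehicle-treated controls.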

[6] = NCI Yeast Anticancer Drug Screen. Data for the mlh1 rad18 strain (AID 175); settings: S. cerevisiae mlh1 rad18 strain growth inhibition; at 50.0 µM; hits give high values
Summary of the method: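 In this whole-cell yeast screen, a strain with altered DNA damage repair is challenged with compound, and its growth is measured against matched vehicle-treated controls.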

Measured: growth inhibition

CC1OC2=N[C@@H]1C(=O)N[C@@H](C(C)C)C1=N[C@H](C(=O)N[C@@H](C(C)C)C3=N[C@H](C(=O)N[C@@H](C(C)C)C4=N[C@H](C(=O)N[C@H]2C(C)C)C(C)O4)C(C)O3)C(C)O1 (stereo partly specified)
inactive: [1] 6.9% | [2] 3.55% | [3] 3.55% | [4] 19.1% | [5] 14.8% | [6] 9.55%

COC(=O)c1c(C)ccc(C)c1C(=O)c1c(C)cc(C)cc1C
inactive: [1] -14.6% | [2] 11.5% | [3] 5% | [4] -28.1% | [5] 24.3% | [6] 4.1%

CCOC(=O)C(=CNC(=S)Nc1ccc(OCC)cc1)C(=O)OCC
inactive: [1] -9.75% | [2] -24.5% | [3] -7.85% | [4] -16.3% | [5] 11.5% | [6] 6.05%

Cc1cc(C)c(C(=O)c2ccccc2C(=O)c2ccccc2)c(C)c1
inactive: [1] 20.5% | [2] -5.55% | [3] 17.2% | [4] 20.2% | [5] 20.6% | [6] 11.5%

CC1CC=CCC1COB(OCC1CC=CCC1C)OCC1CC=CCC1C (stereo unspecified)
inactive: [1] 22.8% | [2] -21.5% | [3] 29.1% | [4] 23.1% | [5] 24.3% | [6] -0.25%

COCc1nc2c(=O)[nH]c(N)nc2[nH]c1=O
inactive: [1] 2.55% | [2] -3.55% | [3] -4.8% | [4] -0.25% | [5] 1.7% | [6] 1.1%

CCC(CCC#N)(CCC#N)C(=O)c1ccc(C)s1
inactive: [1] 1.5% | [2] -4.3% | [3] 1.3% | [4] -19.8% | [5] 0.1% | [6] 2.45%

C=C1CC(OC(C)=O)/C=C(/C)CCC(C(C)(C)O)CC1O (stereo unspecified)
inactive: [1] 6.7% | [2] -32% | [3] -11.2% | [4] 7.65% | [5] -8% | [6] -20.9%

Cc1cc(C)c(NC(=O)Nc2ccc(C(Cl)(Cl)Cl)cc2)c(C)c1
inactive: [1] 4.9% | [2] 11.5% | [3] 8.8% | [4] 7% | [5] 2.9% | [6] 2.8%

CCCC(C)C(O)CC (stereo unspecified)
inactive: [1] -27.1% | [2] -28.9% | [3] 7.45% | [4] 13.3% | [5] -19.5% | [6] -10%

CCCCCCCCCCCCCCCCOc1ccc(/C=N/Nc2ccccc2)cc1OC
inactive: [1] -20.1% | [2] -22.2% | [3] -25.9% | [4] 0.95% | [5] -32% | [6] -13.6%

CCOC(=O)C1=C(C)OC(=O)CC1C (stereo unspecified)
inactive: [1] 33.2% | [2] -15.8% | [3] 3.75% | [4] 9.05% | [5] -23.6% | [6] 14%

Cc1cccc(C(=O)OCc2ccccc2CN2CCCC2)c1
inactive: [1] 1.5% | [2] -7.75% | [3] -10.1% | [4] 2.85% | [5] -2.05% | [6] -1.45%

CCCCCCCc1ccccc1
inactive: [1] -13.1% | [2] -14.7% | [3] -19.6% | [4] 3.95% | [5] 20.2% | [6] -6.5%

COc1cc(C2C(C(=O)O)=C(COC(C)=O)Oc3cc4c(cc32)OCO4)cc(OC)c1OC (stereo unspecified)
inactive: [1] -9.9% | [2] -15.4% | [3] -25.4% | [4] -19.2% | [5] -4.1% | [6] -8.6%

O=S1(=O)C=C(c2ccccc2)C1
inactive: [1] -8.25% | [2] -2.4% | [3] -19.8% | [4] -33.4% | [5] 4.25% | [6] 8.6%

O=C(CC(=O)N1CCOCC1)N1CCOCC1
inactive: [1] 4.5% | [2] -14.8% | [3] 26.9% | [4] 7.9% | [5] 19.4% | [6] 7.45%

COC(=O)[C@@H]1CON(Cc2ccccc2)C1CC1(C)OCCO1 (stereo partly specified)
inactive: [1] 0.85% | [2] -7.3% | [3] 23.8% | [4] 0.6% | [5] 7.35% | [6] 8.45%

O=NN(CCCl)C(=O)NC1CCC(O)CC1 (stereo unspecified)
inactive: [1] -16.9% | [2] -10.8% | [3] -24% | [4] 13.2% | [5] -4.2% | [6] -4.2%

CN1COc2c(ccc3c4c(ccc23)CN(C)CO4)C1
inactive: [1] 3.15% | [2] 17.9% | [3] 16.6% | [4] -47% | [5] 1.75% | [6] 35.4%

Cc1cc(O)cc(O)c1C(=O)O[C@]1(C)C(=O)C=C2C=C(/C=C/C(=O)O)OC=C2C1=O
inactive: [1] -2.6% | [2] -16.9% | [3] -9.95% | [4] 9.6% | [5] -13.5% | [6] -3.9%
